Growth inhibition data for ten compounds are collected here from PubChem BioAssay (NCI).

The nature of experiment [1]: NCI Yeast Anticancer Drug Screen. Data for the rad50 strain (AID 155).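 Also: 0% = growth of vehicle-only cultures of the same strain.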 The conditions noted are these: S. cerevisiae rad50 strain growth inhibition, stronger effect = higher value. The procedure, abridged: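 A DNA repair-deficient yeast mutant serves as the test organism; compound-induced growth inhibition is calculated against vehicle-treated cells.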
The nature of experiment [2]: NCI Yeast Anticancer Drug Screen. Data for the mec2-1 strain (AID 157). The conditions noted are these: S. cerevisiae mec2-1 strain, stronger effect = higher value. The essentials: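 Growth inhibition is read against vehicle-treated controls after compound exposure of the mec2-1 yeast strain, which is defective in DNA damage repair or cell cycle control.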
The nature of experiment [3]: NCI Yeast Anticancer Drug Screen. Data for the sgs1 mgt1 strain (AID 161).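 Also: 0% = growth of cultures given vehicle only.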 The conditions noted are these: S. cerevisiae sgs1 mgt1 strain, stronger effect = higher value. The procedure, abridged: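 Percent growth inhibition was derived by comparing compound-exposed mutant yeast with vehicle-exposed cultures. The strain carries alterations in DNA damage repair.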
The nature of experiment [4]: NCI Yeast Anticancer Drug Screen. Data for the cln2 rad14 strain (AID 165).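 Also: 0% = growth equal to vehicle treated cultures.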 The conditions noted are these: S. cerevisiae cln2 rad14 strain, stronger effect = higher value. The essentials:
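Growth inhibition, relative to vehicle-treated controls, is the read-out. The test organism is a yeast strain with defined genetic alterations, cln2 rad14.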

Experiment [5] is described as follows: NCI Yeast Anticancer Drug Screen. Data for the bub3 strain (AID 167). The conditions noted are these: S. cerevisiae bub3 mutant strain, stronger effect = higher value. The procedure, abridged: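 Inhibition values come from growth of compound-treated mutant yeast normalised to vehicle-treated controls.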
Experiment [6] is described as follows: NCI Yeast Anticancer Drug Screen. Data for the mlh1 rad18 strain (AID 175). The conditions noted are these: S. cerevisiae mlh1 rad18 strain growth inhibition, stronger effect = higher value. The procedure, abridged: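 Cells of a genetically altered yeast strain, deficient in DNA damage repair, were treated with compound. Their growth was then compared with that of vehicle-treated cultures to give inhibition.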

Where [7] appears, read: at 5.0 µM (retest, dose inferred, filed as 0.5).
Where [8] appears, read: at 50.0 µM (retest, dose inferred, filed as 5.0).

Structures are written as SMILES. The panel holds about 79,000 compounds, 15% with a hit somewhere; the sample as a whole holds those more often. A number with no mark means an inactive call. The source made the active and inactive calls. Rule as the data show it: active = growth inhibition above about 70%; inactive = the rest.

As for `COc1ccc(/C=C/c2cc(OC)c(OC)c(OC)c2)cc1O[Si](C)(C)C(C)(C)C`, the growth inhibition in experiment [1] (setting [7]) is 1%; in experiment [1] (setting [8]), -9%; in experiment [1] (at 50.0 µM), -2.65%; in experiment [2] (setting [7]), 0%; in experiment [2] (setting [8]) it was -3%; in experiment [2] (at 50.0 µM) it was -1.75%. In addition, the growth inhibition was -1% in experiment [3] (setting [7]); -5% in experiment [3] (setting [8]); 13.6% in experiment [3] (at 50.0 µM); 1% in experiment [4] (setting [7]); -4% in experiment [4] (setting [8]); 53.2% in experiment [4] (at 50.0 µM). Also, the growth inhibition was -1% in experiment [5] (setting [7]); -7% in experiment [5] (setting [8]); -37.5% in experiment [5] (at 50.0 µM); 1% in experiment [6] (setting [7]); -6% in experiment [6] (setting [8]); -4.45% in experiment [6] (at 50.0 µM).
Turning to `Oc1cc(-[n+]2ccccc2)c(O)c2ccccc12`, the growth inhibition in experiment [1] (setting [7]) is 15%; in experiment [1] (setting [8]) it was 82% (active); in experiment [1] (at 50.0 µM), -11.2%; in experiment [2] (setting [7]), 9%; in experiment [2] (setting [8]) it was 68%; in experiment [2] (at 50.0 µM), 3.45%. For the same compound, the growth inhibition in experiment [3] (setting [7]) is 5%; in experiment [3] (setting [8]), 80% (active); in experiment [3] (at 50.0 µM), -5.35%; in experiment [4] (setting [7]) it was 9%; in experiment [4] (setting [8]), 71% (active); in experiment [4] (at 50.0 µM) it was 37.8%. In addition, the growth inhibition in experiment [5] (setting [7]) was 21%; in experiment [5] (setting [8]) it was 91% (active); in experiment [5] (at 50.0 µM), 6.3%; in experiment [6] (setting [7]), 28%; in experiment [6] (setting [8]), 83% (active); in experiment [6] (at 50.0 µM) it was 20.8%.
As to `CC1CC(=O)OC(C(=O)c2ccccc2)N1c1ccc(C(F)(F)F)cc1N` (stereo not given), the growth inhibition in experiment [1] (setting [7]) was 4%; in experiment [1] (setting [8]) it was 30%; in experiment [1] (at 50.0 µM) it was 81.6% (active); in experiment [2] (setting [7]) it was 11%; in experiment [2] (setting [8]), 11%; in experiment [2] (at 50.0 µM), 65%. Besides, the growth inhibition in experiment [3] (setting [7]) was 8%; in experiment [3] (setting [8]), 38%; in experiment [3] (at 50.0 µM), 59.4%; in experiment [4] (setting [7]), 0%; in experiment [4] (setting [8]), 2%; in experiment [4] (at 50.0 µM), 56.4%. Further, the growth inhibition in experiment [5] (setting [7]) is 2%; in experiment [5] (setting [8]), 10%; in experiment [5] (at 50.0 µM) it was 32.2%; in experiment [6] (setting [7]) it was 3%; in experiment [6] (setting [8]), 27%; in experiment [6] (at 50.0 µM), 88.4% (active).
`O=C1OC(c2ccc(O)cc2)=C(c2ccccc2)C1c1ccccc1` (stereo not given): the growth inhibition is 9% in experiment [1] (setting [7]); 36% in experiment [1] (setting [8]); 99.4% (active) in experiment [1] (at 50.0 µM); -7% in experiment [2] (setting [7]); 29% in experiment [2] (setting [8]); 99.5% (active) in experiment [2] (at 50.0 µM). In addition, the growth inhibition was -10% in experiment [3] (setting [7]); 47% in experiment [3] (setting [8]); 99.5% (active) in experiment [3] (at 50.0 µM); 4% in experiment [4] (setting [7]); 26% in experiment [4] (setting [8]); 99.5% (active) in experiment [4] (at 50.0 µM). Besides, the growth inhibition was 2% in experiment [5] (setting [7]); 29% in experiment [5] (setting [8]); 99.4% (active) in experiment [5] (at 50.0 µM); 10% in experiment [6] (setting [7]); 67% in experiment [6] (setting [8]); 99.5% (active) in experiment [6] (at 50.0 µM).
For `CCCCCCCCCCCCCCCCP(=O)([O-])OCC[N+](C)(C)C`, the growth inhibition in experiment [1] (setting [7]) is -34%; in experiment [1] (setting [8]), 99% (active); in experiment [1] (at 50.0 µM), 80.8% (active); in experiment [2] (setting [7]), -32%; in experiment [2] (setting [8]) it was 99% (active); in experiment [2] (at 50.0 µM), 87.3% (active). The growth inhibition in experiment [3] (setting [7]) was 0%; in experiment [3] (setting [8]), 99% (active); in experiment [3] (at 50.0 µM) it was 89.2% (active); in experiment [4] (setting [7]), -27%; in experiment [4] (setting [8]), 99% (active); in experiment [4] (at 50.0 µM), 89.5% (active). In addition, the growth inhibition in experiment [5] (setting [7]) is -32%; in experiment [5] (setting [8]) it was 98% (active); in experiment [5] (at 50.0 µM), 88.5% (active); in experiment [6] (setting [7]), -26%; in experiment [6] (setting [8]) it was 98% (active); in experiment [6] (at 50.0 µM), 91.5% (active).
Turning to `COC1=C(NC(C)=O)C(=O)c2nc(-c3nc(C(=O)O)c(C)c(-c4ccc(OC)c(OC)c4O)c3N)ccc2C1=O`, the growth inhibition in experiment [1] (setting [7]) was 59%; in experiment [1] (setting [8]), 93% (active); in experiment [1] (at 50.0 µM), 78.4% (active); in experiment [2] (setting [7]) it was 28%; in experiment [2] (setting [8]), 79% (active); in experiment [2] (at 50.0 µM), 69.7%. Also, the growth inhibition in experiment [3] (setting [7]) is 43%; in experiment [3] (setting [8]), 92% (active); in experiment [3] (at 50.0 µM) it was 68.7%; in experiment [4] (setting [7]) it was 38%; in experiment [4] (setting [8]) it was 90% (active); in experiment [4] (at 50.0 µM), 57.1%. Besides, the growth inhibition in experiment [5] (setting [7]) is 15%; in experiment [5] (setting [8]), 70% (active); in experiment [5] (at 50.0 µM), 55.8%; in experiment [6] (setting [7]) it was 48%; in experiment [6] (setting [8]), 89% (active); in experiment [6] (at 50.0 µM), 87% (active).
As to `COc1ccc(CCCC(=O)O)c2c(OC)cccc12`, the growth inhibition in experiment [1] (setting [7]) was 14%; in experiment [1] (setting [8]), 58%; in experiment [1] (at 50.0 µM) it was 80.8% (active); in experiment [2] (setting [7]), 0%; in experiment [2] (setting [8]) it was 48%; in experiment [2] (at 50.0 µM), 39.9%. For the same compound, the growth inhibition is 7% in experiment [3] (setting [7]); 62% in experiment [3] (setting [8]); 60.8% in experiment [3] (at 50.0 µM); 23% in experiment [4] (setting [7]); 55% in experiment [4] (setting [8]); 72.2% (active) in experiment [4] (at 50.0 µM). The growth inhibition in experiment [5] (setting [7]) was 4%; in experiment [5] (setting [8]) it was 60%; in experiment [5] (at 50.0 µM) it was 49.9%; in experiment [6] (setting [7]) it was 5%; in experiment [6] (setting [8]), 73% (active); in experiment [6] (at 50.0 µM), 78.3% (active).
For the compound `Oc1ccc(Cc2ccccc2)cc1Cl`, the growth inhibition in experiment [1] (setting [7]) is -1%; in experiment [1] (setting [8]), 74% (active); in experiment [1] (at 50.0 µM), 47.5%; in experiment [2] (setting [7]), -2%; in experiment [2] (setting [8]) it was 72% (active); in experiment [2] (at 50.0 µM) it was 41.7%. Moreover, the growth inhibition is -2% in experiment [3] (setting [7]); 78% (active) in experiment [3] (setting [8]); 42.8% in experiment [3] (at 50.0 µM); -4% in experiment [4] (setting [7]); 47% in experiment [4] (setting [8]); 95% (active) in experiment [4] (at 50.0 µM). The growth inhibition was -6% in experiment [5] (setting [7]); 54% in experiment [5] (setting [8]); 97.7% (active) in experiment [5] (at 50.0 µM); -1% in experiment [6] (setting [7]); 85% (active) in experiment [6] (setting [8]); 41.6% in experiment [6] (at 50.0 µM).
`O=C1c2ccccc2C(=O)c2c1cc(O)c(O)c2O`: the growth inhibition in experiment [1] (setting [7]) was 17%; in experiment [1] (setting [8]), 95% (active); in experiment [1] (at 50.0 µM), 83.2% (active); in experiment [2] (setting [7]) it was 20%; in experiment [2] (setting [8]) it was 92% (active); in experiment [2] (at 50.0 µM), 77.5% (active). Further, the growth inhibition is 23% in experiment [3] (setting [7]); 95% (active) in experiment [3] (setting [8]); 81.5% (active) in experiment [3] (at 50.0 µM); 2% in experiment [4] (setting [7]); 88% (active) in experiment [4] (setting [8]); 59.2% in experiment [4] (at 50.0 µM). The growth inhibition is 13% in experiment [5] (setting [7]); 91% (active) in experiment [5] (setting [8]); 70.7% (active) in experiment [5] (at 50.0 µM); 35% in experiment [6] (setting [7]); 95% (active) in experiment [6] (setting [8]); 82% (active) in experiment [6] (at 50.0 µM).
In the case of `CN[C@@H](Cc1cccc2ccccc12)C(=O)N[C@@H](CC(C)C)B(O)O`, the growth inhibition in experiment [1] (setting [7]) is 34%; in experiment [1] (setting [8]), 51%; in experiment [1] (at 50.0 µM) it was 27.1%; in experiment [2] (setting [7]), 37%; in experiment [2] (setting [8]), 40%; in experiment [2] (at 50.0 µM) it was 12.1%. Moreover, the growth inhibition in experiment [3] (setting [7]) was 16%; in experiment [3] (setting [8]), 18%; in experiment [3] (at 50.0 µM) it was 3.85%; in experiment [4] (setting [7]), 53%; in experiment [4] (setting [8]) it was 54%; in experiment [4] (at 50.0 µM) it was 59.4%. Moreover, the growth inhibition in experiment [5] (setting [7]) is 25%; in experiment [5] (setting [8]) it was 16%; in experiment [5] (at 50.0 µM), 36.5%; in experiment [6] (setting [7]), 33%; in experiment [6] (setting [8]) it was 60%; in experiment [6] (at 50.0 µM), 16.4%.
